{"source": "PubChem BioAssay (Tox21)", "note": "Records with an inconclusive call do not appear. Activity calls are given as the source filed them. Calls come from the whole dose curve; as a rule, active = well fitted cell-killing curve with a large enough effect in the repeat runs; inconclusive = weak or mixed curves, or effect the other way; inactive = flat fitted curve, though single readings scatter. % is set by controls: 0 for no effect and ±100 for the full control effect; potency is the fitted concentration of half-maximal effect.", "data": [{"assay": "qHTS assay to identify small molecule antagonists of the estrogen related receptor signaling pathway with the pleiotropic PPARgamma coactivator (PGC) cell viability counter screen (AID 1224822;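 note: viability read after 17.5 h compound exposure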)", "conditions": "ERR/PGC reporter cell line viability counter screen; series mostly up to 46.1 µM; viability change, negative = cytotoxic: at the top concentration", "excerpt": "National Center for Advancing Translational Sciences [NCATS]\nNIH Chemical Genomics Center [NCGC]\nU.S. Environmental Protection Agency [EPA]\nNational Institutes of Environmental Health Sciences [NIEHS]\nNational Toxicology Program [NTP]\nU.S. Food and Drug Administration [FDA]\nEstrogen related receptors (ERRs), the first orphan nuclear receptors discovered, play an important role in the control of cellular energy metabolism. ERRs are required for high-energy production in response to the environmental challenges. The pleiotropic PPARgamma coactivator (PGC) is a major partner of ERR and a key regulator in energy homeostasis. Together they have been implicated in the etiology of metabolic disorders such as Type 2 diabetes and metabolic syndrome. ERR-alpha was also identified as an adverse marker for breast cancer progression; ERR-alpha-positive tumors have a poor prognosis. To screen and to identify environmental compounds that perturb the ERR and PGC/ERR signaling pathways could provide valuable information for potential therapeutic or preventive measures in the treatment of metabolic disease. To differentiate true PGC/ERR antagonists or agonist from cytotoxic substances, the assay is multiplexed with cell viability assay.\nTox21 Assay Protocol Summary:\nThe PGC/ERR cells were dispensed at 2,000 cells/5 ul/well in 1536-well white plates using a Multidrop dispenser. After the assay plates were incubated at a 37 C/5% CO2 incubator for 6 hours, 23 nL of compounds dissolved in DMSO, positive and negative controls or DMSO only was transferred to the assay plate by a pin tool. The plates were incubated at 37 C for 17.5 hours. 1 ul/well of CellTiter-Fluor reagent was added into the assay plates using a Flying Reagent Dispenser. After 30 min incubation at 37 C/5% CO2, the fluorescence intensity in the plates was measured using a ViewLux plate reader.", "values": [{"smiles": "Nc1cc2c(ncn2CCOCP(=O)(O)O)c(=O)[nH]1", "viability change, negative = cytotoxic": "1.21% (inactive)"}, {"smiles": "CC(=O)NCCc1c[nH]c2ccccc12", "viability change, negative = cytotoxic": "11.5% (inactive)"}, {"smiles": "N[C@@H](Cn1oc(=O)[nH]c1=O)C(=O)O", "viability change, negative = cytotoxic": "-3.29% (inactive)"}, {"smiles": "CN(N=O)c1cc(O)ccc1O", "viability change, negative = cytotoxic": "1.15% (inactive)"}, {"smiles": "COC(=O)N1CCN(C(=O)Cc2ccc(Cl)c(Cl)c2)C(CN2CCCC2)C1", "note": "(stereo not given)", "viability change, negative = cytotoxic": "7.01% (inactive)"}, {"smiles": "C[C@]12CCC3C(CC[C@H]4C[C@H](O)CC[C@]34C)C1CC[C@@H]2C(=O)CO", "note": "(stereo not given in full)", "viability change, negative = cytotoxic": "-6% (inactive)"}, {"smiles": "C[N+](C)(C)CC#CCOC(=O)Nc1cccc(Cl)c1", "viability change, negative = cytotoxic": "6.18% (inactive)"}, {"smiles": "COC(=O)[C@@H](N)CCCN=C(N)N[N+](=O)[O-]", "viability change, negative = cytotoxic": "5.48% (inactive)"}, {"smiles": "O=C(NC1CN2CCC1CC2)c1cc2ccoc2cn1", "note": "(stereo not given)", "viability change, negative = cytotoxic": "15% (inactive)"}, {"smiles": "NCCc1c[nH]c2ccc(O)cc12", "viability change, negative = cytotoxic": "12.8% (inactive)"}, {"smiles": "OCc1cnc[nH]1", "viability change, negative = cytotoxic": "3.46% (inactive)"}, {"smiles": "NC(=O)COc1c(F)cc(SCCNS(=O)(=O)c2ccccc2)cc1F", "viability change, negative = cytotoxic": "-5.85% (inactive)"}, {"smiles": "NCCc1c[nH]c2ccccc12", "viability change, negative = cytotoxic": "11% (inactive)"}, {"smiles": "CP(=O)(O)C1=CCNCC1", "viability change, negative = cytotoxic": "2.73% (inactive)"}, {"smiles": "CCCN(CCC)[C@H]1CCc2c(F)ccc(O)c2C1", "viability change, negative = cytotoxic": "-4.98% (inactive)"}, {"smiles": "NC(CP(=O)(O)O)C(=O)O", "note": "(stereo not given)", "viability change, negative = cytotoxic": "4.45% (inactive)"}, {"smiles": "COc1ccc(OC)c(C(O)C(C)N)c1", "note": "(stereo not given)", "viability change, negative = cytotoxic": "-4.37% (inactive)"}, {"smiles": "CC(N)Cc1c[nH]c2ccc(O)cc12", "note": "(stereo not given)", "viability change, negative = cytotoxic": "9.29% (inactive)"}, {"smiles": "O=[N+]([O-])/C=C/c1ccc2c(c1)OCO2", "Potency": "22 µM (active)"}, {"smiles": "O=c1ccc2[nH]cc(C3=CCNCC3)c2[nH]1", "viability change, negative = cytotoxic": "5.55% (inactive)"}, {"smiles": "NCCc1c[nH]c2ccc(C(N)=O)cc12", "viability change, negative = cytotoxic": "10.4% (inactive)"}, {"smiles": "Oc1ccc2c3c1O[C@H]1c4oc5ccccc5c4C[C@@]4(O)C(C2)N(CC2CC2)CCC314", "note": "(stereo not given in full)", "viability change, negative = cytotoxic": "-11% (inactive)"}, {"smiles": "CCCN1CCC[C@@H](c2cccc(O)c2)C1", "viability change, negative = cytotoxic": "-3.75% (inactive)"}, {"smiles": "C[N+](C)(C)CCOC(=O)CBr", "viability change, negative = cytotoxic": "12.1% (inactive)"}, {"smiles": "O=C1CC[C@@]2(O)C3Cc4ccc(O)c5c4C2(CCN3CC2CC2)[C@H]1O5", "note": "(stereo not given in full)", "viability change, negative = cytotoxic": "13% (inactive)"}, {"smiles": "Oc1ccc2c3c1O[C@H]1c4[nH]c5c(c4C[C@@]4(O)[C@@H](C2)N(CC2CC2)CC[C@]314)C[C@@]1(O)[C@H]2Cc3ccc(O)c4c3[C@@]1(CCN2CC1CC1)[C@H]5O4", "viability change, negative = cytotoxic": "7.08% (inactive)"}, {"smiles": "CCCC[N+]1(C)C2CC(OC(=O)[C@H](CO)c3ccccc3)CC1C1OC12", "note": "(stereo not given in full)", "viability change, negative = cytotoxic": "-6.62% (inactive)"}, {"smiles": "Nc1ccc(CCN2CCN(c3cccc(C(F)(F)F)c3)CC2)cc1", "viability change, negative = cytotoxic": "-19% (inactive)"}, {"smiles": "C[N+]1(C)C2CCC1CC(OC(=O)c1c[nH]c3ccccc13)C2", "note": "(stereo not given)", "viability change, negative = cytotoxic": "15.9% (inactive)"}, {"smiles": "O=C1CCCN1CC#CCN1CCCC1", "viability change, negative = cytotoxic": "11.7% (inactive)"}, {"smiles": "O=C1/C(=C/c2ccccc2)C[C@@]2(O)[C@H]3Cc4ccc(O)c5c4[C@@]2(CCN3CC2CC2)[C@H]1O5", "Potency": "6.19 µM (active)"}, {"smiles": "CCCN(CCC)C1CCc2ccc(O)cc2C1", "note": "(stereo not given)", "viability change, negative = cytotoxic": "4.95% (inactive)"}, {"smiles": "CCN1C[C@@]2(COC)C3[C@@H](OC)C4[C@H]1C3([C@@H]1C[C@@]3(O)[C@H](OC(=O)c5ccccc5)[C@@H]1[C@]4(OC(C)=O)[C@@H](O)[C@@H]3OC)[C@H](OC)C[C@H]2O", "viability change, negative = cytotoxic": "11.5% (inactive)"}, {"smiles": "c1ccc(CCCN2CCN(CCOC(c3ccccc3)c3ccccc3)CC2)cc1", "viability change, negative = cytotoxic": "-17.3% (inactive)"}, {"smiles": "CC(N)c1cccc(Cl)c1Cl", "note": "(stereo not given)", "viability change, negative = cytotoxic": "4.19% (inactive)"}, {"smiles": "S=C(NC1CCCCC1)N1CCC(c2cnc[nH]2)CC1", "viability change, negative = cytotoxic": "-5.53% (inactive)"}, {"smiles": "C[C@@H](N)Cc1cnc[nH]1", "viability change, negative = cytotoxic": "11.9% (inactive)"}, {"smiles": "CNCCc1ccc(O)c(O)c1", "viability change, negative = cytotoxic": "-9.8% (inactive)"}, {"smiles": "C[N+](C)(C)CC#CCN1CCCC1=O", "viability change, negative = cytotoxic": "-1.5% (inactive)"}, {"smiles": "CC(C)(C)OC(=O)NC1[C@H]2CNC[C@@H]12", "note": "(stereo not given in full)", "Potency": "20.3 µM (active)"}]}]}
